Results reported in PubChem BioAssay (NCATS).
Inconclusive results are not listed. Unmarked numbers belong to inactive results. The source made the active and inactive calls. The call rests on the fitted dose curve; in most records, active means well fitted curve in the direction sought with a large enough effect; inconclusive means small, poorly fitted or top-dose-only effect, or another doubt; inactive means no such curve, though single readings can be large; an effect the other way counts as inactive or inconclusive.

Tests used:
[1] = Quantitative High-Throughput drug screen in 47 multiple myeloma cell lines against the NCATS MIPE library collection: MOLP8_DSMZ cell viability assay (AID 1918977); further: nearly all actives have a fitted effect of over 45% in size
In short: (§1)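 Inhibition of viability over 48 h was scored by ATP content (CellTiter-Glo) in 500-cell wells. Zero and full viability were defined by media-only and DMSO-only wells.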

[2] = Quantitative High-Throughput drug screen in 47 multiple myeloma cell lines against the NCATS MIPE library collection: NCIH929_DSMZ cell viability assay (AID 1918978); further: nearly all actives have a fitted effect of over 35% in size
In short: as §1

[3] = Quantitative High-Throughput drug screen in 47 multiple myeloma cell lines against the NCATS MIPE library collection: OCIMY1_PLB cell viability assay (AID 1918979); further: nearly all actives have a fitted effect of over 35% in size;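 on viability: series mostly up to about 46 µM; 100% = DMSO-only wells and 0% = cell-free media-only wells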
In short: as §1

[4] = Quantitative High-Throughput drug screen in 47 multiple myeloma cell lines against the NCATS MIPE library collection: MM1S_ATCC cell viability assay (AID 1918980); further: nearly all actives have a fitted effect of over 45% in size
In short: as §1

[5] = Quantitative High-Throughput drug screen in 47 multiple myeloma cell lines against the NCATS MIPE library collection: MM1R_ATCC cell viability assay (AID 1918981); further: nearly all actives have a fitted effect of over 35% in size
In short: as §1

[6] = Quantitative High-Throughput drug screen in 47 multiple myeloma cell lines against the NCATS MIPE library collection: LP1_DSMZ cell viability assay (AID 1918982); further: nearly all actives have a fitted effect of over 35% in size
In short: as §1

[7] = Quantitative High-Throughput drug screen in 47 multiple myeloma cell lines against the NCATS MIPE library collection: KMS28PE_JCRB cell viability assay (AID 1918983); further: nearly all actives have a fitted effect of over 35% in size
In short: as §1

[8] = Quantitative High-Throughput drug screen in 47 multiple myeloma cell lines against the NCATS MIPE library collection: L363_DSMZ cell viability assay (AID 1918984); further: nearly all actives have a fitted effect of over 40% in size
In short: as §1

[9] = Quantitative High-Throughput drug screen in 47 multiple myeloma cell lines against the NCATS MIPE library collection: KMS34_JCRB cell viability assay (AID 1918985); further: nearly all actives have a fitted effect of over 40% in size
In short: as §1

[10] = Quantitative High-Throughput drug screen in 47 multiple myeloma cell lines against the NCATS MIPE library collection: OCIMY7_PLB cell viability assay (AID 1918987); further: nearly all actives have a fitted effect of over 65% in size
In short: as §1

[11] = Quantitative High-Throughput drug screen in 47 multiple myeloma cell lines against the NCATS MIPE library collection: OCIMY5_PLB cell viability assay (AID 1918988); further: nearly all actives have a fitted effect of over 65% in size
In short: as §1

[12] = Quantitative High-Throughput drug screen in 47 multiple myeloma cell lines against the NCATS MIPE library collection: OPM1_PLB cell viability assay (AID 1918989); further: nearly all actives have a fitted effect of over 40% in size
In short: as §1

[13] = Quantitative High-Throughput drug screen in 47 multiple myeloma cell lines against the NCATS MIPE library collection: SKMM1_PLB cell viability assay (AID 1919863); details: SKMM1 myeloma viability, CellTiter-Glo ATP, 48 h; viability: hits give low values; further: nearly all actives have a fitted effect of over 35% in size; on viability: series mostly up to about 46 µM
In short: as §1

[14] = Quantitative High-Throughput drug screen in 47 multiple myeloma cell lines against the NCATS MIPE library collection: U266_ATCC cell viability assay (AID 1919864); further: nearly all actives have a fitted effect of over 35% in size;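 on viability (% of DMSO control): 0% = media-only wells without cells and 100% = DMSO-only wells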
In short: as §1

[15] = Quantitative High-Throughput drug screen in 47 multiple myeloma cell lines against the NCATS MIPE library collection: XG6_PLB cell viability assay (AID 1919865); further: nearly all actives have a fitted effect of over 40% in size
In short: as §1

[16] = Quantitative High-Throughput drug screen in 47 multiple myeloma cell lines against the NCATS MIPE library collection: VP6_DJ cell viability assay (AID 1919867); further: nearly all actives have a fitted effect of over 40% in size
In short: as §1

[17] = Quantitative High-Throughput drug screen in 47 multiple myeloma cell lines against the NCATS MIPE library collection: UTMC2_PLB cell viability assay (AID 1919868); details: CellTiter-Glo ATP luminescence, 48 h; viability (% of DMSO control): at 45.8 µM; further: nearly all actives have a fitted effect of over 55% in size
In short: as §1

[18] = Quantitative High-Throughput drug screen in 47 multiple myeloma cell lines against the NCATS MIPE library collection: PE2_PLB cell viability assay (AID 1919869); further: nearly all actives have a fitted effect of over 35% in size
In short: as §1

[19] = Quantitative High-Throughput drug screen in 47 multiple myeloma cell lines against the NCATS MIPE library collection: XG1_PLB cell viability assay (AID 1919866); further: nearly all actives have a fitted effect of over 35% in size
In short: as §1

[20] = Quantitative High-Throughput drug screen in 47 multiple myeloma cell lines against the NCATS MIPE library collection: MMM1_PLB cell viability assay (AID 1918976); further: nearly all actives have a fitted effect of over 35% in size
In short: as §1
Potency means the concentration at half of the fitted maximal effect.

COc1ccc2c(c[n+](C)c3c4cc5c(cc4ccc23)OCO5)c1OC
Potency [1]: 3.32 µM (active) | Potency [2]: 7.43 µM (active) | Potency [3]: 7.43 µM (active) | Potency [4]: 4.69 µM (active) | Potency [5]: 2.35 µM (active) | Potency [6]: 14.8 µM (active) | Potency [7]: 4.69 µM (active) | Potency [8]: 4.18 µM (active) | Potency [9]: 4.18 µM (active) | Potency [10]: 2.96 µM (active) | Potency [11]: 2.09 µM (active) | Potency [12]: 9.35 µM (active) | Potency [13]: 5.9 µM (active) | Potency [14]: 5.9 µM (active) | Potency [15]: 5.26 µM (active) | Potency [16]: 2.96 µM (active) | Potency [17]: 5.26 µM (active) | Potency [18]: 7.43 µM (active)

c1ccc2c(CN3CCNCC3)cccc2c1
Potency [1]: inactive | Potency [2]: inactive | Potency [3]: inactive | Potency [4]: inactive | Potency [5]: inactive | Potency [6]: inactive | Potency [7]: inactive | Potency [9]: inactive | Potency [11]: inactive | viability [13]: 106% | Potency [14]: inactive | Potency [15]: inactive | Potency [19]: inactive

CC(O)=C(C#N)C(=O)Nc1cc(Br)ccc1Br
Potency [20]: 16.6 µM (active) | Potency [2]: inactive | Potency [3]: inactive | Potency [4]: 20.9 µM (active) | Potency [5]: 20.9 µM (active) | Potency [6]: inactive | Potency [7]: 14.8 µM (active) | Potency [11]: 1.66 µM (active) | Potency [13]: 20.9 µM (active) | Potency [15]: inactive | Potency [16]: 2.96 µM (active)

CC(=O)N(C)c1cccc(-c2ccnc3c(C(=O)c4cccs4)cnn23)c1
Potency [20]: 2.96 µM (active) | Potency [3]: inactive | Potency [6]: inactive | Potency [7]: inactive | Potency [8]: inactive | viability [13]: 119% | Potency [15]: inactive | Potency [18]: inactive

CCCN1CCO[C@@H]2c3cc(O)ccc3OC[C@@H]21
Potency [20]: 16.6 µM (active) | Potency [2]: inactive | Potency [3]: inactive | Potency [4]: 14.8 µM (active) | Potency [6]: 20.9 µM (active) | Potency [7]: inactive | Potency [11]: 18.7 µM (active) | Potency [12]: inactive | Potency [14]: inactive | Potency [18]: inactive

COC1=CC(C)=C[C@@H](C)[C@@H](O)[C@@H](C)CC(C)=CC=C[C@H](OC)[C@H]([C@@H](C)[C@@H](O)[C@H](C)[C@@]2(O)C[C@@H](O)[C@H](C)[C@@H](C(C)C)O2)OC1=O
Potency [20]: 10.5 µM (active) | Potency [3]: 0.0037 µM (active) | Potency [4]: 1.48 µM (active) | Potency [5]: 1.66 µM (active) | Potency [6]: 0.0021 µM (active) | Potency [7]: 14.8 µM (active) | Potency [9]: 0.003 µM (active) | Potency [12]: 0.0235 µM (active) | Potency [15]: 0.001 µM (active) | Potency [18]: 0.0118 µM (active)

CC(C)(C)[C@]1(O)C[C@@H]2OC(=O)C[C@@]23C(=O)O[C@@H]2OC(=O)[C@H](O)C213 (stereo partly drawn)
Potency [1]: inactive | Potency [2]: inactive | Potency [3]: inactive | Potency [4]: inactive | Potency [5]: inactive | Potency [6]: inactive | Potency [7]: inactive | Potency [9]: inactive | Potency [11]: inactive | Potency [12]: inactive | Potency [14]: inactive | Potency [15]: inactive

C[C@H]([C@H](O)CCC(C)(C)O)[C@H]1CC[C@@]2(O)C3=CC(=O)[C@@H]4C[C@@H](O)[C@@H](O)C[C@]4(C)[C@@H]3CC[C@]12C
Potency [20]: 14.8 µM (active) | Potency [2]: inactive | Potency [3]: inactive | Potency [4]: inactive | Potency [5]: inactive | Potency [6]: inactive | Potency [8]: inactive | Potency [10]: inactive | Potency [12]: inactive | Potency [14]: inactive | Potency [15]: inactive | Potency [18]: inactive

Cc1c(C(=O)c2cccc3ccccc23)c2cccc3c2n1[C@H](CN1CCOCC1)CO3
Potency [20]: 23.5 µM (active) | Potency [2]: 23.5 µM (active) | Potency [7]: 26.4 µM (active) | Potency [8]: 3.72 µM (active) | Potency [9]: 23.5 µM (active) | Potency [10]: 13.2 µM (active) | Potency [11]: 23.5 µM (active) | Potency [12]: 23.5 µM (active) | Potency [13]: 23.5 µM (active) | Potency [14]: 18.7 µM (active) | Potency [19]: inactive | Potency [16]: inactive | Potency [18]: 23.5 µM (active)

O=c1[nH]c2ccc(Cl)cc2c(N[C@@H]2CN3CCC2CC3)c1-c1nc2ccccc2[nH]1
Potency [20]: 6.62 µM (active) | Potency [1]: 0.743 µM (active) | Potency [2]: 0.148 µM (active) | Potency [3]: 4.69 µM (active) | Potency [4]: 0.0743 µM (active) | Potency [5]: 0.0833 µM (active) | Potency [6]: 3.32 µM (active) | Potency [7]: 2.35 µM (active) | Potency [9]: 0.0743 µM (active) | Potency [10]: 0.059 µM (active) | Potency [11]: 0.0833 µM (active) | Potency [12]: 0.0526 µM (active) | Potency [13]: 4.69 µM (active) | Potency [14]: 5.9 µM (active) | Potency [15]: 0.0372 µM (active) | Potency [16]: 0.132 µM (active) | Potency [18]: 0.0743 µM (active)

CC(C)(O)C(=O)Nc1ccc([N+](=O)[O-])c(C(F)(F)F)c1
Potency [1]: inactive | Potency [2]: 5.26 µM (active) | Potency [3]: inactive | Potency [4]: 9.35 µM (active) | Potency [5]: inactive | Potency [7]: inactive | Potency [9]: inactive | Potency [10]: 7.43 µM (active) | Potency [12]: 20.9 µM (active) | Potency [14]: 18.7 µM (active) | Potency [15]: 3.32 µM (active) | Potency [19]: 8.33 µM (active) | Potency [16]: 8.33 µM (active) | Potency [18]: 9.35 µM (active)
